# About 13,000 (27%) of roughly 48,000 compounds showed an effect of 50% or more. The list shows a part of the results.
# Tested on: Wolbachia pipientis
# Experiment: Anti-Wolbachia Cell-Based Screen
# Assay type: functional
# Set-up: scale not given: in the data most compounds retested in dose-response had high values
# Details: 5 µM
row,SMILES,Percent Effect
1,O=C(O)C1CN(Cc2cnc(C3CCCCC3)nc2)CCO1 (centres undefined),-13.64%
2,COc1ccnc(N2CCC3(CC2)[C@H](O)C[C@@H]3OCCN(C)C)n1,-4.525%
3,CC(=O)N1CCCC(Cc2cncc(Br)c2)CC1 (centres undefined),-3.498%
4,O=C(Cc1ccsc1)N1CCCC(c2cc(C(F)F)n3ncnc3n2)C1 (centres undefined),112.3%
5,CCS(=O)(=O)N1C[C@@H](c2nnc(C)o2)C[C@H]2OCC[C@H]21,1.952%
6,COc1cccc2c1N(C(=O)c1ccc(C)nc1)CCC2,2.178%
7,CC[C@H]1CN(C(=O)c2cccnc2)CC[C@H]1CC(=O)NCCOC,-6.846%
8,Cc1nc(-c2cccc(C(=O)N(C)C)c2)cs1,-24.42%
9,COc1cccc2c1OCCCN(Cc1c[nH]nc1C(=O)O)C2,0.6416%
10,O=C(NC1CCCN(c2ccc(OC(F)F)cc2)C1)c1ccon1 (centres undefined),12.05%
11,CC(C)(N)C(=O)N1CCCC1c1cncc(Oc2ccccc2)n1 (centres undefined),115.4%
12,CCC(NC(=O)C1CCN(S(C)(=O)=O)CC1)c1ccc(OC)c(OC)c1 (centres undefined),-10.24%
13,CCCC(C)(C)NC(=O)c1cnc(C)s1,-0.6309%
14,CC(C(=O)NCC1(c2c(F)cccc2F)CCCC1)S(C)(=O)=O (centres undefined),26.11%
15,COc1ccc(CC(=O)N2CCc3nc(C(=O)N(C)C)sc3CC2)cc1,-11.26%
16,COCCNC(=O)c1cc(COc2cncc(Cl)c2)on1,6.247%
17,COCCN1CCC(CNC(=O)C2(c3cc(C)cc(C)c3)CC2)CC1,106.5%
18,O=C1CCCN1Cc1nc(-c2ccsc2)no1,-0.6709%
19,O=C(c1ccccn1)N1CCc2ncnc(-c3ccncc3)c2CC1,88.26%
20,O=C(CN1CCCS(=O)(=O)CC1)NCc1ccccc1F,-8.655%
21,COCCCS(=O)(=O)N1CCN(c2cccc(O)c2)CC1,-6.016%
22,CS(=O)(=O)c1ccc(C(O)CN2CCC(c3ccn[nH]3)CC2)cc1 (centres undefined),-3.645%
23,Cc1nn(C)c(C)c1OCC(=O)NCC(O)c1ccco1 (centres undefined),9.29%
24,COc1ccc(CN2CC[C@@H](N)[C@@H](OC)C2)cc1Cn1cncn1,18.6%
25,CC(=O)N1CCCC1c1cccc(NCc2ccccc2F)n1 (centres undefined),111.2%

row,SMILES,Percent Effect
1,CNC(=O)C1(N2CCC[C@H]2C(=O)NC2CCOCC2)CCOCC1.Cl,-3.696%
2,CC[C@@]1(O)CCN(C(=O)CCSCc2ccc(F)cc2)C[C@H]1O,8.229%
3,Cc1nc(C(=O)N(CC(=O)N(C)C)CC(F)(F)F)c2ccccn12,1.81%
4,CC(C)Oc1cc(N2CCC3(CC2)[C@H](O)C[C@@H]3O)nc(N)n1,12.72%
5,Cl.O=C(O)[C@@H]1CCCN1c1nccc(Nc2ccccc2)n1,110.6%
6,Cc1cccc(N2CCN(Cc3nc(CC4CC4)no3)CC2)n1,-32.1%
7,Cc1cc(C(=O)N2CCN(Cn3cc(Cl)cn3)CC2)c(C)o1,0.3754%
8,CN(CCCc1cnn(C)c1)C(=O)Nc1cccc(C#N)c1,-5.075%
9,N#Cc1cnn(C(=O)COc2ccccc2F)c1N,-3.189%
10,O=C(c1ccc(Cl)c(Cl)c1)N1CCCC(n2cncn2)C1 (centres undefined),3.266%
11,Cn1c(C(=O)N2CCC(C3OCCO3)CC2)c(Cl)c2ccccc21,4.597%
12,O=C(NCc1cccc(F)c1)NC1CCCN(c2ncccn2)C1 (centres undefined),12.98%
13,Cc1cc(C)nc(NC(=O)C(C)Oc2ccc3c(c2)OCO3)n1 (centres undefined),15.82%
14,O=c1[nH]nc2nc(N3CCOCC3)ccn12,3.869%
15,Cc1ccc(NC2CCN(C(=O)C(C(C)C)n3cncn3)CC2)nn1 (centres undefined),114.7%
16,Cc1ccc2c(c1)CN(C(=O)c1ccncc1)C(CN(C)C)CO2.Cl (centres undefined),112.6%
17,Cc1ccc(C)c(-n2ncc(C(=O)NCC3COC(C)(C)O3)c2N)c1 (centres undefined),185.5%
18,N#Cc1ccnc(SCC2CN=C(N3CCOCC3)S2)c1 (centres undefined),11.27%
19,Cc1oc(CN(C)C(=O)c2ccc(C(F)(F)F)cc2)cc1C(=O)O,-14.62%
20,O=C(c1ccc[nH]1)N1CCCC(c2cc(C(F)(F)F)[nH]n2)C1 (centres undefined),-9.471%
21,Cc1cc(Br)c(O)c(-c2nc(N3CCCCC3)sc2C)c1,122.7%
22,Cc1nnc2n1CC(CNCc1nc(-c3cccs3)no1)CC2 (centres undefined),-7.356%
23,CCN(CC)CCn1cc(NC(=O)CNc2ccccc2OC)cn1,1.772%
24,CCS(=O)(=O)CCN(CC1CCCO1)C1CCCC1 (centres undefined),-6.431%
25,Cc1nc(Cn2c3c(ccc2=O)CC(NC(N)=O)CC3)cs1 (centres undefined),99.56%

row,SMILES,Percent Effect
1,CCN1CCN(C(=O)c2cnn(-c3ccccc3Cl)c2)CC1,0.9462%
2,Cc1nc(-c2ccsc2)ccc1C(=O)NCCN1CCOCC1,-7.078%
3,CCOc1ccc(CN(C)C(=O)NC(C)c2nncn2C)cc1 (centres undefined),-12.44%
4,Cc1cc(C2CN(CC(=O)NCc3ccco3)CCO2)ccc1F (centres undefined),-9.058%
5,CCc1noc(CCC(=O)N2CCC(c3ccn[nH]3)C2)n1 (centres undefined),80.59%
6,c1ccc(CN2CCC(CNc3ncnc4c3CCNCC4)CC2)cc1,97.41%
7,CCCc1n[nH]c(C2CN(C(=O)C3=COCCC3)CCO2)n1 (centres undefined),-2.018%
8,CNC(=O)C1(N(C)CCc2ccccc2)Cc2ccccc2C1,30.02%
9,CN(CCc1cn[nH]c1)C(=O)C1CC(=O)N(Cc2ccccn2)C1 (centres undefined),3.692%
10,CCOC(=O)C1CCN(C(=O)Cn2ccc3cc(Br)ccc32)CC1,16.73%
11,CC(C)NC(=O)C1CN(C(N)=O)Cc2ccnn2C1 (centres undefined),-7.077%
12,Cc1ccsc1-c1nc(CN(C)Cc2cc[nH]n2)c(C)o1,11.99%
13,CCc1nccn1C1CCCN(C(=O)c2csc(C3CC3)n2)C1 (centres undefined),96.06%
14,Cc1ccc(CN2C[C@H]3CN(C(=O)c4ccno4)CCN3C2=O)cc1,-7.285%
15,O=C(Cc1ccc(O)cc1)N1CCCC(O)(CN2CCOCC2)CC1 (centres undefined),136.3%
16,CC(C)CN1CCN(C)C2(CCN(c3nccs3)CC2)C1=O.O=C(O)C(F)(F)F,-15.41%
17,CN1C(Cn2cccn2)C[C@@H]2CN(Cc3cnn(C)c3)CC[C@@H]21 (some centres undefined),88.14%
18,CC(C)C(=O)NCc1cc(Br)ccc1F,-9.372%
19,O=C(Nc1ccccn1)C1=NN(c2ccccc2)C(=O)CN1,-0.4273%
20,COc1ccc(S(=O)(=O)NCC(c2cccn2C)N(C)C)cc1F (centres undefined),1.104%
21,Cc1nc2sccn2c1C(=O)N1CCc2[nH]cnc2C1,-1.15%
22,Cc1noc(C2CN(CC(=O)NCC3CCCO3)C2)n1 (centres undefined),9.756%
23,COc1ccc(S(=O)(=O)Nc2cnc(N(C)C)nc2)cc1,87.85%
24,CN(C(=O)CSc1ncc[nH]1)C1CC1,109.9%

# Reference: ChEMBL document CHEMBL3988442, “University of Dundee, Small-Polar-MMV Screening Library” (2021)
